In the library only some 1.5% were active in any assay of this set; here they are far more common.
RTF Ca sens act: increases calcium sensitivity of human cardiac regulated thin filaments. 0.24% of 340,000 active. P19429+P45379. activation, % at 7.2 µM. IANBD-labeled TnC RTF fluorescence at EC20 calcium; 0% EC20 calcium, 100% full calcium;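 active means activation above the mean over all tested compounds plus 3 SD, cut at about 30% in these data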;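 further: rise in fluorescence read as greater calcium sensitivity of cardiac thin filaments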
CRFBP-R2 block: antagonists of CRF-binding protein/CRF-R2 receptor complex; AID 588475; HEK293 CRF-R2/CRF-BP, CRF-induced calcium fluorescence; inhibition, % at 11.8 µM; 0.59% of 350,000 active;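 active means inhibition of the ligand-induced calcium signal above about 50% at the single tested concentration, limit read from the data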
IDE cell activ: boosts human insulin-degrading enzyme activity in HEK cells | FAbeta-B cleavage, fluorescence polarization; 0% vehicle, 100% cell-free pure enzyme wells | P14735 | activation, % at 5.96 µM | 0.073% of 340,000 active | AID 493087;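 active means activation above the mean of all tested compounds plus 3 SD, set per screening campaign, cut at about 17% in these data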
Target sequence (P14735 whole entry, looked up): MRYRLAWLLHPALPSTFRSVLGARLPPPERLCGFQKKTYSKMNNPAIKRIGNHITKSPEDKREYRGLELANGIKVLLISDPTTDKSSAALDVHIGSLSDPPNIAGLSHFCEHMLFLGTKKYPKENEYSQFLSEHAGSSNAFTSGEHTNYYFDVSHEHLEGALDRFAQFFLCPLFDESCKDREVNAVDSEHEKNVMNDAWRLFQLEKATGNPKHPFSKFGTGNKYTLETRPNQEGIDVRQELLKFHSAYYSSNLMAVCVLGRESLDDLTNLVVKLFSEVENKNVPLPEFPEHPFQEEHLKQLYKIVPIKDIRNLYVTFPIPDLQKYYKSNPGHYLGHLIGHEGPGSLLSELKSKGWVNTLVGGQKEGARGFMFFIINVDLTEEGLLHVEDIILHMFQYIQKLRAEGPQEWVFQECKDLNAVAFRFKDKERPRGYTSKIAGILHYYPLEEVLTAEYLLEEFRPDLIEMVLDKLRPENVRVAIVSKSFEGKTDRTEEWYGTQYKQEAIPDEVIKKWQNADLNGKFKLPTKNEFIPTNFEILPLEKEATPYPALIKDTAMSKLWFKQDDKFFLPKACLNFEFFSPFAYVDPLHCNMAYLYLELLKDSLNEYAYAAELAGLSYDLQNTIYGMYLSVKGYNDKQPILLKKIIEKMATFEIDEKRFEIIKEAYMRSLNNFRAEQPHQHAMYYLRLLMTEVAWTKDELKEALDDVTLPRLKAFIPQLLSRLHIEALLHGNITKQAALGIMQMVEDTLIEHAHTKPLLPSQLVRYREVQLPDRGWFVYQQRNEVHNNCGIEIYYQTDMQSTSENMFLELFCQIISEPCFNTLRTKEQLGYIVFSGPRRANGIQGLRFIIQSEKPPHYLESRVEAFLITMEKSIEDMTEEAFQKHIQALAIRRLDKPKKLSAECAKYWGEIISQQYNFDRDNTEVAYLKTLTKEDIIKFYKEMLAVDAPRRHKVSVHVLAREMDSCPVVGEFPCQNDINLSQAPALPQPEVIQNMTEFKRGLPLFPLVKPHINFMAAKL
CRFR2-BP ag: agonists of human CRF-binding protein/CRF-R2 receptor complex; HEK293 CRF-R2/CRF-BP, calcium dye fluorescence (FLIPR); percent of saturating CRF peptide response; activation, % at 13.2 µM; 0.46% of 350,000 active; AID 588473;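 active means activation of at least 50%, plus an integration ratio under a set limit after plate pattern correction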
RTF Ca sens inh: cardiac RTF calcium desensitization | P19429+P45379 | IANBD-labeled cardiac RTF, Ca2+ fluorescence | inhibition, % at 7.15 µM | 0.12% of 340,000 active | AID 493244;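 active means inhibition above the mean inhibition of all tested compounds plus 3 SD, cut at about 17% in these data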;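 further: assay run at fixed EC70 calcium of 1.6 mM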
IDE inh: inhibitors of human insulin-degrading enzyme in cells. P14735. HEK cells, FAbetaB cleavage, fluorescence polarization. inhibition, % at 5.59 µM. 0.41% of 320,000 active. AID 434962;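 active means percent inhibition above the average of all tested compounds plus 3 SD, set per screening campaign, cut at about 16% in these data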;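 further: IDE supplied by intact live HEK cells; FP after avidin binding of uncleaved biotin substrate so inhibition keeps polarization high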
Numbers stand for hits; . = inactive; / = no result given.

SMILES	RTF Ca sens act	CRFBP-R2 block	IDE cell activ	CRFR2-BP ag	RTF Ca sens inh	IDE inh
COc1cc(NC(=O)c2ccc3c(c2)C(=O)N(CCC(C)C)C3=O)c(C(=O)O)cc1OC	.	51	.	.	.	.
[O-][n+]1onc2c1CCC(=N/O)/C2=N\Nc1ccccc1	/	/	/	/	/	.
CC1=C/C(=N\OS(=O)(=O)c2ccccc2)C(C)=CC1=O	.	.	.	68.7	.	.
CCCC(=O)Nc1cc(Cl)ccc1N1CCN(C(=O)CC)CC1	.	.	.	.	.	.
CC1=C(C)/C(=N\OS(=O)(=O)c2ccc(C)cc2)C=CC1=O	.	.	.	64.1	.	.
O=C(c1ccc(Cl)c(S(=O)(=O)Nc2ccccc2C(=O)N2CCc3ccccc3C2)c1)N1CCc2ccccc2C1	.	53.8	.	.	.	.
CC(=O)N1c2ccc(S(=O)(=O)N3CCC(C(=O)Nc4ccc(C)cn4)CC3)cc2CC1C (stereo unspecified)	.	.	.	.	.	.
CC(C)OC(=O)c1c(NS(=O)(=O)c2ccccc2)sc2c1CCCC2	.	.	.	76	.	.
Cc1onc(-c2ccccc2Cl)c1C(=O)NCc1ccc(N2CCCC2=O)cc1	.	57	.	.	.	.
CCC(C)C(=O)C(=O)N1CCC(n2nccc2NC(=O)CCOc2ccccc2)CC1 (stereo unspecified)	/	.	/	.	/	/
Cc1cc(-c2ccc(N3CCOCC3)cc2)nc2ccccc12	.	.	.	58	.	.
COc1ccccc1C(=O)Nc1ccc(S(=O)(=O)Nc2cnc3ccccc3n2)cc1	.	.	.	.	.	.
C/C(=C\c1ccccc1)CN1CCC(C(=O)N2CCC(C)CC2)CC1	.	.	.	.	.	.
COC(=O)c1c(NS(=O)(=O)Cc2ccccc2)sc2c1CCCC2	.	.	.	.	.	.
C#CCOCCOCCOCCNc1nc(N2CCN(C(=O)CCCCCCCCCCNC(=O)Cn3cc(CCCCCN)nn3)CC2)nc(N2CCN(C(=O)CCCCCCCCCCNC(=O)[C@@H](CCC(=O)O)n3cc(CCCCCN)nn3)CC2)n1	.	.	.	.	.	.
COc1ccc2c(c1)OC[C@H]1[C@H]2N2C(=O)c3cc(OC)c(OC)cc3NC(=O)[C@@]2(C)[C@H]1c1ccccc1	.	65	.	.	.	.
CCN(CC(=O)Nc1c(F)cccc1F)C(=O)c1ccc(S(=O)(=O)N2CCC(C)CC2)cc1	.	121.9	.	.	.	.
Cc1ccc(NC(=O)c2cc(NC(=O)/C=C\C(=O)O)ccc2N2CCCCC2)cc1	.	95	.	.	.	.
Cc1ccc(CNc2ccc3c(c2)ncn3C(C)C)cc1	.	.	.	61	.	.
COc1cc(CC(=O)OCC(=O)Nc2cc([N+](=O)[O-])ccc2Cl)cc(OC)c1OC	.	.	.	.	.	.
CCCCCn1c(=NC(=O)c2cccnc2)c(C#N)cc2c(=O)n3cccc(C)c3nc21	.	.	.	63	.	.
CC(C)CCNC(=O)NC(=O)COC(=O)C1CCN(S(=O)(=O)c2ccccc2F)CC1	.	.	.	.	.	.
COCCNC(=S)N1CCc2cc(OC)c(OC)cc2C1COc1cc(C)cc(C)c1 (stereo unspecified)	.	86.4	.	.	.	.
CC1C(=O)N2CCCc3cc(NC(=O)c4ccccc4C(F)(F)F)cc1c32 (stereo unspecified)	.	.	.	.	.	.
COc1cc(C(=O)NC(=S)Nc2ccc3c(c2)C(=O)N(C)C3=O)cc(OC)c1OC	.	.	.	.	.	.
